High-throughput results deposited in PubChem by National Center for Advancing Translational Sciences (NCATS).
RXFP1 agonist: qHTS Assay for Agonists of the Relaxin Receptor RXFP1; Relaxin receptor 1 (Homo sapiens), Q9HBX9; HEK293T-RXFP1 cAMP TR-FRET, 30 min; response scale: percent of porcine relaxin response, buffer zero; Potency, µM (doses to about 57.5 µM), without a hit: top-dose activation, usual class: activators; 370,000 tested, 0.3% active; AID 2676, 2010; active means well fitted activation curve with a large enough effect; inconclusive means small, poorly fitted or top-dose-only effect; further: potency means the concentration at half of the fitted maximal effect; on the % scale 0 is the no-effect control and ±100 the full control effect; nearly all actives have a fitted effect of over 60% in size
Target sequence (Q9HBX9 whole entry, looked up): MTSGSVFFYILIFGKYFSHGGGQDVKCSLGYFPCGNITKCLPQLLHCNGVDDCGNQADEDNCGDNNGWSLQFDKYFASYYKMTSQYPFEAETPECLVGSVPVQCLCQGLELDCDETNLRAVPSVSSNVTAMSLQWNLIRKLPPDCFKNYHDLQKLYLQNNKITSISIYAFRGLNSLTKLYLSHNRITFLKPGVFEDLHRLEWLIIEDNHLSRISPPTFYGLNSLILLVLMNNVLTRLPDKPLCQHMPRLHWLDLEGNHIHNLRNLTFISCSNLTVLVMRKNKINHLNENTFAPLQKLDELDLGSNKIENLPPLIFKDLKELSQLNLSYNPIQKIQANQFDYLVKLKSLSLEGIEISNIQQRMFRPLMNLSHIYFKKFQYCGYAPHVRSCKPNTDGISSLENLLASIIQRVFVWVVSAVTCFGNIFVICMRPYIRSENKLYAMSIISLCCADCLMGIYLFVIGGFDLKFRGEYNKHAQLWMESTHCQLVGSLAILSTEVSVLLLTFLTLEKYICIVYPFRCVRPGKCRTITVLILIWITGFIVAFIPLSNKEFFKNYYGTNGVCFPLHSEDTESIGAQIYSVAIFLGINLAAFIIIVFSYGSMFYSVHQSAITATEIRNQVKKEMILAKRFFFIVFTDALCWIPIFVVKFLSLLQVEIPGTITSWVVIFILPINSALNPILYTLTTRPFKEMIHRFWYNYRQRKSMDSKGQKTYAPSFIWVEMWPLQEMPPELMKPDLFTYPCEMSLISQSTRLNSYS
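HEK293 cells stably expressing RXFP1, treated 30 min at 37C with compounds plus PDE4 inhibitor Ro 20174; cAMP measured by HTRF TR-FRET. Normalized to buffer and 29 nM porcine relaxin; EC50 by Hill fit.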
gsp agonist: qHTS for Agonist of gsp, the Etiologic Mutation Responsible for Fibrous Dysplasia/McCune-Albright Syndrome: qHTS. gsp mutant cells, cAMP HTRF, 30 min. Potency, µM (series often up to 76.9 µM), without a hit: top-dose activation (cAMP increase), usual class: activators. 340,000 tested, 0.13% active. AID 624287, 2012; active means well fitted activation curve with a large enough effect; inconclusive means small, poorly fitted or top-dose-only effect, or another doubt; inactive means no such curve, though single readings can be large or run the other way; cell line not stated here;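 further: phosphodiesterase inhibitor Ro 20-1724 added with compounds to block cAMP breakdown; potency means the concentration at half of the fitted maximal effect; nearly all actives have a fitted effect of over 60% in size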
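Cells in DMEM/10% FBS with G418 were pretreated with compounds in DMSO plus […] (300 uM stock) for 30 min at 37C. cAMP was measured by HTRF (cAMP-d2 plus anti-cAMP antibody-K) after 30 min at room temperature.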
gsp antagonist: qHTS for Antagonists of gsp, the Etiologic Mutation Responsible for Fibrous Dysplasia/McCune-Albright Syndrome: qHTS; gsp-mutant cells, cAMP HTRF, 30 min; Potency, µM (highest dose often 76.9 µM), for the others: at the highest dose activity change, negative = inhibition, actives largely listed as inhibitors; 340,000 tested, 0.4% active; AID 624288, 2012; calls by dose curve; cell line not stated here;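 further: intracellular cAMP measured with PDE inhibitor Ro 20-1724 present during compound exposure; potency means the concentration at half of the fitted maximal effect; on the % scale 0 is the no-effect control and ±100 the full control effect; nearly all actives have a fitted effect of over 65% in size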
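HTRF cAMP measurement after 30 min RT detection following 30 min, 37C compound treatment alongside […] (added as 300 uM solution) in G418-selected cells seeded at 2000/well and grown 16–24 h.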
RXFP1 antag: qHTS Assay for Antagonists of the Relaxin Receptor RXFP1; Relaxin receptor 1 (Homo sapiens), Q9HBX9; activity change, negative = inhibition, % at 57.5 µM; HEK293-RXFP1, relaxin-stimulated cAMP HTRF, 30 min; hits give low values; 350,000 tested, 0.59% active;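 active means activity change of -60% or lower, but not beyond a set lower limit; inconclusive means change between -60% and -40%, or beyond the set limit; inactive means change above -40%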; further: on the % scale 0 is the no-effect control and ±100 the full control effect
* hit, by the source's call; ? = inconclusive; nt = no result given; [ ] = remark or other dose. Compounds with a hit are over-represented: about 0.9% of the library has one in this group of screens.

SMILES	RXFP1 agonist	gsp agonist	gsp antagonist	RXFP1 antag
Cc1cc(OCC(=O)NC(Cc2c[nH]c3ccccc23)C(=O)O)ccc1Cl (centres undefined)	3.0%	nt	nt	-0.5
CC(C)(C)c1ccc(C(=O)Nc2ccc(F)cc2)s1	31.6µM*	16.9%	1.6%	?
CCOC(=O)COc1ccc(S(=O)(=O)NCc2cccnc2)cc1	2.2%	13.9%	-5.2%	-12.9
Cc1ccccc1S(=O)(=O)Cc1ccc(C(=O)NC2CCCCCC2)o1	-3.6%	-59.2%	-7.6%	36.6
CCc1ccc(CN2CCc3nc(Nc4ccccc4)ncc3C2)cc1	1.9%	nt	nt	-65.2*
CCOC(=O)c1cnc2ccc(OCC)cc2c1NCc1ccccc1OC	-1.5%	0.5%[15.4 µM]	31.6µM*	-35.1
CCN(CC)c1ccc(S(=O)(=O)N2CCOCC2)cc1NC(=O)CSC(=S)N1CCCC1	-0.2%	0.7%	-20.8%	-7.2
CN(C)c1ccc(CN2CCc3nc(N4CCN(c5ccccn5)CC4)ncc3C2)cc1	4.5%	nt	nt	-62.7*
COc1ccccc1CNC(=O)c1ccc2c(=O)n(CCCN3CCCC3=O)c(=S)[nH]c2c1	9.9%	2.4%[15.4 µM]	-6.5%	-64.8*
COC(=O)c1ccc2c(=O)n(CCCN3CCCC3=O)c(=S)[nH]c2c1	-0.6%	?	-10.6%	24.1
O=C(NNc1c2ccccc2nc2ccccc12)c1ccc(O)cc1	-0.1%	-30.3%	35.5µM*	-8.0
Cc1c(Cl)cccc1NC(=O)N1CCC(CN2CCCC2)CC1	3.5%	nt	nt	-9.7
CC(=O)c1cc(-c2ccccc2)n(CCC(=O)Nc2ccc(C)cc2C)c1C	0.0%	nt	nt	-62.2*
Cc1ccc(-n2nc(CO)c(C(=O)NCc3cccnc3)n2)cc1	0.7%	nt	nt	-25.3
CC(C)(C)c1ccc(C(=O)CC(Sc2ccc(Cl)cc2)C(=O)O)cc1 (centres undefined)	0.2%	-22.5%	-30.8%	-95.8*
CN(C)CCCN(C(=O)c1ccc2c(c1)CCCC2)c1nc2c(F)cccc2s1	2.0%	18.3%[15.4 µM]	5.0%	-74.0*
CCCCCC[N+](C)(C)CCSSCC[N+](C)(C)CCCCCC	-5.4%	3.1%	-0.2%	-3.1
COC(=O)c1c(NC(=S)Nc2ccc(CC(=O)O)cc2)sc(C)c1C	18.5%	?	-0.2%	-62.8*
CC(=O)N1CCN(C(=O)c2cccc(S(=O)(=O)N3CCN(c4ccccc4)CC3)c2)CC1	0.9%	?	-3.8%	0.3
Clc1ccc2[nH]c3c(N4CCC5(CC4)OCCO5)ncnc3c2c1	4.1%	9.4%	35.5µM*	-10.7
CO/N=C(\C(=O)O)c1csc(NC(=O)CCl)n1	nt	nt	nt	3.8
Cc1onc(-c2ccccc2)c1-c1csc(N/N=C/c2ccccc2Cl)n1	-1.1%	-1.5%	2.0%	?
COc1cc(NS(=O)(=O)c2ccc(C)cc2C)cc(OC)c1OC	1.7%	?	35.5µM*	9.4
CCc1nc(N2CCN(C(=S)NCCCOC)CC2)c2c3c(sc2n1)CCCC3	3.4%	-7.4%	7.08µM*	-2.3
CC1=CSC2=NC(=O)/C(=C/c3cccc(OC(=O)c4ccco4)c3)C(=N)N12	-0.5%	17.8%	0.5%	-80.0*
SMILES	RXFP1 agonist	gsp agonist	gsp antagonist	RXFP1 antag
COc1cc(C(=O)Nc2nc(-c3ccc(F)cc3)cs2)ccc1OCC(=O)N1CCOCC1	-2.4%	-8.3%	35.5µM*	-25.2
COC(=O)c1sccc1S(=O)(=O)N(CC(=O)Nc1cc(F)ccc1F)c1ccc(C)c(C)c1	1.7%	nt	nt	-8.1
COc1ccc([C@]23Cc4cc(OC)c(OC)cc4C(O2)c2c(cc(C)n(Cc4ccccc4)c2=O)O3)cc1	2.6%[11.5 µM]	nt	nt	nt
Cc1nc2c(C(=O)NCCc3ccc(Cl)cc3)cnn2c(C)c1Cc1c(F)cccc1Cl	0.8%	nt	nt	-21.0
O=C(Oc1ccc(N(C(=O)c2ccncc2)S(=O)(=O)c2ccc(F)cc2)cc1)c1ccncc1	2.1%	-21.3%	-4.6%	-89.7*
O=C(Cn1cc(SCc2c(F)cccc2Cl)c2ccccc21)N1CCCCCC1	-2.2%	nt	nt	-27.4
CCCOc1cccc(C2/C(=C(/O)c3ccc4c(c3)CC(C)O4)C(=O)C(=O)N2CCN2CCOCC2)c1 (centres undefined)	25.1µM*	?	-3.1%	16.5
Nc1ncnc2c1ncn2C1OC(CO)C(O)C1O (centres undefined)	14.1µM*	2.3%	10.3%	1.2
